Compounds without any hit were thinned out: in the full panel of roughly 79,000, 15% have a hit. Activity calls are given as the source filed them. Rule as the data show it: active = growth inhibition above about 70%; inactive = the rest.
Assays:
[1] = NCI Yeast Anticancer Drug Screen. Data for the rad52 strain (AID 147);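 also: 0% = growth of vehicle-treated control cultures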; conditions: S. cerevisiae rad52 mutant growth inhibition, active compounds read high
Summary of the method: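 Measured: yeast growth inhibition. System: strain with a defined DNA damage repair alteration. Reference: vehicle-treated control cultures.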

[2] = NCI Yeast Anticancer Drug Screen. Data for the wt1 strain (AID 149);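 also: 0% = growth of vehicle-treated wt1 cultures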; conditions: S. cerevisiae wt1 strain (SPY 50644) growth inhibition, active compounds read high
Summary of the method: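 Vehicle-normalised growth inhibition; strain wt1; compound exposure.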

[3] = NCI Yeast Anticancer Drug Screen. Data for the rad50EPP+ strain (AID 151);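 also: 0% = growth of vehicle-treated control cultures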; conditions: S. cerevisiae rad50 mutant strain, active compounds read high
Summary of the method: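 One strain with a rad50 alteration (rad50EPP+) was compound-treated, its growth then compared to that of vehicle controls.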

[4] = NCI Yeast Anticancer Drug Screen. Data for the mgt1 strain (AID 153); conditions: S. cerevisiae mgt1 mutant growth inhibition, active compounds read high
Summary of the method: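 After exposure of the mgt1 yeast mutant to compound, growth was measured and reported as inhibition compared with vehicle controls.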

[5] = NCI Yeast Anticancer Drug Screen. Data for the rad50 strain (AID 155);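 also: 0% = growth of vehicle-only cultures of the same strain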; conditions: S. cerevisiae rad50 strain growth inhibition, active compounds read high
Summary of the method: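 A DNA repair-deficient yeast mutant serves as the test organism; compound-induced growth inhibition is calculated against vehicle-treated cells.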

[6] = NCI Yeast Anticancer Drug Screen. Data for the mec2-1 strain (AID 157); conditions: S. cerevisiae mec2-1 strain, active compounds read high
Summary of the method: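 Test agents were screened against the mec2-1 yeast strain, with defined DNA repair or cell cycle alteration. Growth was scored as inhibition against vehicle-only controls.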

[7] = NCI Yeast Anticancer Drug Screen. Data for the rad14 strain (AID 159);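 also: 0% = growth of vehicle-treated control cultures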; conditions: S. cerevisiae rad14 strain growth inhibition, active compounds read high
Summary of the method: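 Vehicle-treated cultures served as the baseline for growth inhibition of a DNA repair-mutant yeast strain exposed to each compound.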

[8] = NCI Yeast Anticancer Drug Screen. Data for the sgs1 mgt1 strain (AID 161);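 also: 0% = growth of cultures given vehicle only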; conditions: S. cerevisiae sgs1 mgt1 strain, active compounds read high
Summary of the method: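 Mutant yeast exposed to compound; growth scored against vehicle-only wells.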

[9] = NCI Yeast Anticancer Drug Screen. Data for the CLN2oe strain (AID 163);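 also: 0% = growth of vehicle-only control cultures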; conditions: S. cerevisiae CLN2oe strain, active compounds read high
Summary of the method: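 Here, growth inhibition in a cell-cycle-altered yeast strain after compound exposure was quantified against vehicle control growth.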

[10] = NCI Yeast Anticancer Drug Screen. Data for the cln2 rad14 strain (AID 165);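 also: 0% = growth equal to vehicle treated cultures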; conditions: S. cerevisiae cln2 rad14 strain, active compounds read high
Summary of the method: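 Growth of compound-exposed yeast (cln2 rad14 genotype) measured and expressed as inhibition relative to vehicle.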

[11] = NCI Yeast Anticancer Drug Screen. Data for the bub3 strain (AID 167); conditions: S. cerevisiae bub3 mutant strain, active compounds read high
Summary of the method: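 Inhibition values come from growth of compound-treated mutant yeast normalised to vehicle-treated controls.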

[12] = NCI Yeast Anticancer Drug Screen. Data for the wt2 strain (AID 169);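 also: 0% = growth of vehicle-treated yeast cultures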; conditions: S. cerevisiae wt2 strain growth inhibition, active compounds read high
Summary of the method: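 Genetically defined yeast strains from a DNA-repair/cell-cycle panel were used. Compound-exposed yeast growth was measured, and the inhibition was calculated relative to vehicle treatment.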

[13] = NCI Yeast Anticancer Drug Screen. Data for the mlh1 strain (AID 171);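 also: 0% = growth of vehicle-treated control cultures of the same strain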; conditions: S. cerevisiae mlh1 strain growth inhibition, active compounds read high
Summary of the method: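 Here the genetically defined yeast mutant is grown with each compound, and the extent to which its growth falls below that of vehicle-exposed cells is reported.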

[14] = NCI Yeast Anticancer Drug Screen. Data for the sgs1 strain (AID 173);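 also: 0% = growth of vehicle-only control cultures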; conditions: S. cerevisiae sgs1 mutant, active compounds read high
Summary of the method: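 Relative growth inhibition, referenced to vehicle, was determined in a yeast strain with a defined alteration affecting DNA damage repair or cell cycle control after compound exposure.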

[15] = NCI Yeast Anticancer Drug Screen. Data for the mlh1 rad18 strain (AID 175); conditions: S. cerevisiae mlh1 rad18 strain growth inhibition, active compounds read high
Summary of the method: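 In this whole-cell yeast screen, a strain with altered DNA damage repair is challenged with compound, and its growth is measured against matched vehicle-treated controls.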

[16] = NCI Yeast Anticancer Drug Screen. Data for the rad18 strain (AID 177); conditions: S. cerevisiae rad18 mutant growth inhibition, active compounds read high
Summary of the method: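 Screen uses a yeast strain with a defined lesion in DNA damage repair; compound effect is read as loss of growth compared to untreated vehicle cultures.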

[17] = at 5.0 µM (retest, dose inferred, filed as 0.5)
[18] = at 50.0 µM (retest, dose inferred, filed as 5.0)

Measured: growth inhibition

O=C1C=C(N2CCN(c3ccccn3)CC2)C(=O)c2c(O)ccc(O)c21
active: [5]; [18] 94% | [5]; at 50.0 µM 84.5% | [6]; [18] 84% | [7]; at 100.0 µM 87% | [8]; [18] 91% | [8]; at 50.0 µM 82.7% | [11]; [18] 71% | [11]; at 50.0 µM 88.8% | [13]; at 100.0 µM 75% | [14]; at 100.0 µM 82% | [15]; [18] 94% | [15]; at 50.0 µM 72.5%
inactive: [1]; at 1.2 µM 3% | [1]; at 3.7 µM 8% | [1]; at 11.0 µM 19% | [1]; at 33.0 µM 33% | [1]; at 100.0 µM 45% | [2]; at 1.2 µM 10% | [2]; at 3.7 µM 13% | [2]; at 11.0 µM 15% | [2]; at 33.0 µM 21% | [2]; at 100.0 µM 26% | [3]; at 1.2 µM -4% | [3]; at 3.7 µM -3% | [3]; at 11.0 µM 4% | [3]; at 33.0 µM 17% | [3]; at 100.0 µM 26% | [4]; at 1.2 µM 5% | [4]; at 3.7 µM 8% | [4]; at 11.0 µM 14% | [4]; at 33.0 µM 20% | [4]; at 100.0 µM 47% | [5]; at 1.2 µM -3% | [5]; at 3.7 µM -8% | [5]; [17] 28% | [5]; at 11.0 µM 0% | [5]; at 33.0 µM 37% | [5]; at 100.0 µM 55% | [6]; at 1.2 µM 7% | [6]; at 3.7 µM 8% | [6]; [17] -17% | [6]; at 11.0 µM 10% | [6]; at 33.0 µM 19% | [6]; at 50.0 µM 65.2% | [6]; at 100.0 µM 27% | [7]; at 1.2 µM 9% | [7]; at 3.7 µM 14% | [7]; at 11.0 µM 29% | [7]; at 33.0 µM 69% | [8]; [17] 8% | [9]; at 1.2 µM 11% | [9]; at 3.7 µM 7% | [9]; at 11.0 µM 13% | [9]; at 33.0 µM 21% | [9]; at 100.0 µM 21% | [10]; [17] -6% | [10]; [18] 15% | [10]; at 50.0 µM 25.9% | [11]; at 1.2 µM 4% | [11]; at 3.7 µM 3% | [11]; [17] 5% | [11]; at 11.0 µM 10% | [11]; at 33.0 µM 23% | [11]; at 100.0 µM 34% | [12]; at 1.2 µM 4% | [12]; at 3.7 µM 9% | [12]; at 11.0 µM 15% | [12]; at 33.0 µM 32% | [12]; at 100.0 µM 52% | [13]; at 1.2 µM 7% | [13]; at 3.7 µM 12% | [13]; at 11.0 µM 21% | [13]; at 33.0 µM 42% | [14]; at 1.2 µM 8% | [14]; at 3.7 µM 11% | [14]; at 11.0 µM 22% | [14]; at 33.0 µM 63% | [15]; [17] 10% | [16]; at 1.2 µM 1% | [16]; at 3.7 µM 4% | [16]; at 11.0 µM 17% | [16]; at 33.0 µM 46% | [16]; at 100.0 µM 68%

CCN(CC)CCN(C)CCc1ccc(Br)cc1
inactive: [1]; at 1.2 µM 12% | [1]; at 3.7 µM 19% | [1]; at 11.0 µM 37% | [1]; at 33.0 µM 48% | [2]; at 1.2 µM 5% | [2]; at 3.7 µM 11% | [2]; at 11.0 µM 19% | [2]; at 33.0 µM 32% | [3]; at 1.2 µM -3% | [3]; at 3.7 µM -3% | [3]; at 11.0 µM -2% | [3]; at 33.0 µM -2% | [3]; at 100.0 µM -3% | [4]; at 1.2 µM 5% | [4]; at 3.7 µM 10% | [4]; at 11.0 µM 40% | [5]; at 1.2 µM 7% | [5]; at 3.7 µM 10% | [5]; [17] -6% | [5]; at 11.0 µM 20% | [5]; at 33.0 µM 50% | [5]; [18] 11% | [5]; at 50.0 µM 31.8% | [6]; at 1.2 µM 10% | [6]; at 3.7 µM 17% | [6]; [17] 8% | [6]; at 11.0 µM 26% | [6]; at 33.0 µM 43% | [6]; [18] 26% | [6]; at 50.0 µM 33.6% | [7]; at 1.2 µM 15% | [7]; at 3.7 µM 36% | [7]; at 11.0 µM 57% | [8]; [17] 5% | [8]; [18] 41% | [8]; at 50.0 µM 68.4% | [9]; at 1.2 µM 11% | [9]; at 3.7 µM 15% | [9]; at 11.0 µM 35% | [9]; at 33.0 µM 64% | [10]; [17] 10% | [10]; [18] 52% | [10]; at 50.0 µM 53.4% | [11]; at 1.2 µM 10% | [11]; at 3.7 µM 16% | [11]; [17] 13% | [11]; at 11.0 µM 35% | [11]; at 33.0 µM 67% | [11]; [18] 21% | [11]; at 50.0 µM 53.5% | [12]; at 1.2 µM 6% | [12]; at 3.7 µM 11% | [12]; at 11.0 µM 33% | [12]; at 33.0 µM 68% | [14]; at 1.2 µM 10% | [14]; at 3.7 µM 23% | [14]; at 11.0 µM 49% | [15]; [17] -29% | [15]; [18] 25% | [15]; at 50.0 µM 68.3% | [16]; at 1.2 µM 11% | [16]; at 3.7 µM 32% | [16]; at 11.0 µM 54% | [16]; at 33.0 µM 66%
active: [1]; at 100.0 µM 91% | [2]; at 100.0 µM 83% | [4]; at 33.0 µM 84% | [4]; at 100.0 µM 96% | [5]; at 100.0 µM 85% | [6]; at 100.0 µM 78% | [7]; at 33.0 µM 87% | [7]; at 100.0 µM 97% | [9]; at 100.0 µM 89% | [11]; at 100.0 µM 84% | [12]; at 100.0 µM 94% | [14]; at 33.0 µM 85% | [14]; at 100.0 µM 94% | [16]; at 100.0 µM 91%

Reference: PubChem BioAssay (NCI)
